Results on 40 compounds are retold here after PubChem BioAssay (Tox21).

Molecules are shown by their SMILES. A number with no mark means an inactive call. Calls of active or inactive are those of the source. Calls come from the whole dose curve; as a rule, active = well fitted curve in the direction sought with a large enough effect in the repeat runs; inconclusive = weak or mixed curves; inactive = flat fitted curve, though single readings scatter.
% is set by controls: 0 for no effect and ±100 for the full control effect.

A short description of the experiment: qHTS assay to test for compound auto fluorescence at 460 nm (blue) in HEK293 cell free culture (AID 720681). Conditions: cell-free medium, autofluorescence 405/460 nm (blue); series mostly up to 91.3 µM; fluorescence, % of fluorescent control: at the top concentration. An excerpt: U.S. Tox21 Program National Center for Advancing Translational Sciences [NCATS] NIH Chemical Genomics Center [NCGC] U.S. Environmental Protection Agency [EPA] National Institutes of Environmental Health Sciences [NIEHS] National Toxicology Program [NTP] U.S. Food and Drug Administration [FDA] Tox21 Assay Overview: Compound auto fluorescence often interferes with screening of the compound library against various biological targets and signaling pathways. Some of these compounds may have fluorophoric properties. Such properties may interfere with the assay outputs resulting in false positives and/or negatives. To decrease such complications and ensure the compound activities are relevant in terms of biological response, the Tox21 10K compound library was screened for auto fluorescence. From the fluorophores used as reporter signals in our screening assays, the auto fluorescence equivalencies of compounds against three fluorophores have been evaluated: Triamterene, Fluorescein and Rose Bengal sodium for blue, green and red fluorescence, respectively. The fluorescence intensities were measured using Excitation/Emission wavelengths at 405/460nm, 485/535nm and 540/590nm for blue, green and red labels, respectively. This assay includes the blue fluorescence data.
Tox21 Assay Protocol Summary: 5 uL of culture medium (DMEM containing 10% FBS) per well was dispensed into black wall/clear bottom 1536-well plates using a Multidrop Combi Dispenser (ThermoFisher Scientific, Waltham, MA). After 23 nL compound or DMSO vehicle was transferred into assay plate by a pintool work station (Kalypsys, San Diego, CA), fluorescence intensities in the assay plates were measured by an Envision (PerkinElmer, Shelton, CT) plate reader using three labels for measuring blue, green and red fluorescence at […] 460, 535 and 590nm respectively.
For `CC(C)Nc1ccccc1`, the “fluorescence, % of fluorescent control” value was 0.0294%.
The same measure, in the same setting: with `CC(=O)CCC1=C(C)CCCC1(C)C` the figure was 0.0247%; with `CC(C)=CCC/C(C)=C/COC=O`, -0.0255%.
As to `CC(=O)O[C@@H]1CC2CCC1(C)C2(C)C` (stereo not given in full), the outcome was inactive.
`CC/C=C\CCOC(=O)c1ccccc1O`: the “fluorescence, % of fluorescent control” value is 0.0063%.
Still for that read-out and setting: with `CC1=C(C(=O)O)N2C(=O)[C@@H](NC(=O)[C@H](N)c3ccccc3)[C@H]2SC1` the figure was 0.514% [at 46 µM]; with `CN1CCOC(c2ccccc2)c2ccccc2C1` (stereo not given), -0.103% [at 18.6 µM].
Take `O=C(O)CCCCCC(=O)O`: the “fluorescence, % of fluorescent control” value was 0.057%.
The same measure, in the same setting: then `OC1OCCOC1O` (stereo not given), with 0.0217%; and `O=C=NCC1CCCC(CN=C=O)C1` (stereo not given), with -0.0887%.
Regarding `CC(C)OC(=O)CCC(=O)OC(C)C`, the “fluorescence, % of fluorescent control” value was -0.224%.
Same read-out and setting: with `O=Cc1cc2ccccc2o1` the figure was 0.0692%; with `CC1(C)[C@H]2CC[C@](C)(C2)[C@H]1O`, -0.0806% [at 95.7 µM].
For `CC1(C)Cc2cccc(N)c2O1`, the “fluorescence, % of fluorescent control” value is -0.0891%.
Still for that read-out and setting: then `CC(C)NCC(O)c1ccc2ccccc2c1` (stereo not given), with 0.0352% [at 46 µM]; and `C=CC/C=C/C`, with 0.055% [at 95.7 µM]; and `OCC(O)CN1CCN(c2ccccc2)CC1` (stereo not given), with -0.0239% [at 46 µM].
On the same count and under the same terms, with `CC(C)(C)NC[C@H](O)COc1cccc2c1CCCC2=O` the figure was 0.0024% [at 18.6 µM].
Still for that read-out and setting: then `Cc1cc(-c2ccccc2)nnc1NCCN1CCOCC1`, with 0.175% [at 46 µM]; and `CCO[Si](CC)(OCC)OCC`, with -0.0859%; and `O/N=C/C=N/O`, with 0.0529%.
For the compound `CCOCCOCC`, the “fluorescence, % of fluorescent control” value is -0.135% [at 95.7 µM].
Still for that read-out and setting: then `CC1c2ccccc2CN1NC(=O)c1ccc(Cl)c(S(N)(=O)=O)c1` (stereo not given), with 0.259% [at 46 µM]; and `CC(C)Cn1cnc2c1c(=O)n(C)c(=O)n2C`, with -0.146% [at 46 µM]; and `O=C1CCC(=O)N1Cl`, with -0.194%.
Same read-out and setting: then `CC(=O)C1C(=O)C=C(C)OC1=O` (stereo not given), with 0.52%.
As to `C[C@]12CCC(=O)C=C1CC[C@H]1[C@@H]3CC[C@](O)(C(=O)CO)[C@@]3(C)C[C@H](O)[C@@]12F`, the outcome was inactive.
On to `NCCOCCN`, for which the “fluorescence, % of fluorescent control” value is -0.0081%.
Take `C/C=C(\C)C(=O)OCCc1ccccc1`: the “fluorescence, % of fluorescent control” value is -0.0563%.
For `COP(=O)(O)OP(=O)(O)OC`, the “fluorescence, % of fluorescent control” value is -0.041%.
Regarding `Cc1c(N)cccc1Cl`, the “fluorescence, % of fluorescent control” value was -0.109%.
Same read-out and setting: then `CCC(=O)c1c(O)cc(O)cc1O`, with -0.177% [at 46 µM]; and `CC(C)[C@H]1CC[C@H](C)C[C@@H]1O`, with 0.011% [at 95.7 µM]; and `CC(=O)Nc1ccc(OC(=O)c2ccccc2OC(C)=O)cc1`, with -0.0816% [at 46 µM].
`CC(C)OC(=O)OCOP(=O)(CO[C@H](C)Cn1cnc2c(N)ncnc21)OCOC(=O)OC(C)C`: the result was inactive.
In the case of `CN(C)CCN(C)CCO`, the “fluorescence, % of fluorescent control” value was -0.0345%.
Consider `CCCCCCCCCCOC(C)=O`, for which the “fluorescence, % of fluorescent control” value was -0.0809%.
On the same count and under the same terms, then `CCn1cc(C(=O)O)c(=O)c2cnc(N3CCCC3)nc21`, with 0.169% [at 18.6 µM].
Still for that read-out and setting: then `CCCC(=O)OCCC(C)CCC=C(C)C` (stereo not given), with 0.126%.
For the compound `C#CCN[C@@H]1CCc2ccccc21`, the “fluorescence, % of fluorescent control” value is 0.0126% [at 46 µM].
